Results filed as inconclusive are left out. The source made the active and inactive calls. The call rests on the fitted dose curve; in most records, active means well fitted cell-killing curve with a large enough effect in the repeat runs; inconclusive means weak or mixed curves; inactive means flat fitted curve, though single readings scatter.

A short description of the test: qHTS assay to identify small molecule antagonists of the estrogen related receptor (ERR) signaling pathway - cell viability counter screen (AID 1224818). The following applies: ERR reporter cell line viability counter screen; series mostly up to 92.2 µM. An excerpt:
National Center for Advancing Translational Sciences [NCATS]
NIH Chemical Genomics Center [NCGC]
U.S. Environmental Protection Agency [EPA]
National Institutes of Environmental Health Sciences [NIEHS]
National Toxicology Program [NTP]
U.S. Food and Drug Administration [FDA]
Estrogen related receptors (ERRs), the first orphan nuclear receptors discovered, play an important role in the control of cellular energy metabolism. ERRs are required for high-energy production in response to the environmental challenges. ERR-alpha was also identified as an adverse marker for breast cancer progression; ERR-alpha-positive tumors have a poor prognosis. To screen and to identify environmental compounds that perturb the ERR signaling pathways could provide valuable information for potential therapeutic or preventive measures in the treatment of metabolic disease. To differentiate true ERR antagonists or agonist from cytotoxic substances, the assay is multiplexed with cell viability assay.
Tox21 Assay Protocol Summary:
The ERR cells were dispensed at 2,000 cells/5 ul/well in 1536-well white plates using a Multidrop dispenser. After the assay plates were incubated at a 37 C/5% CO2 incubator for 6 hours, 23 nL of compounds dissolved in DMSO, positive and negative controls or DMSO only was transferred to the assay plate by a pin tool. The plates were incubated at 37 C for 17.5 hours. 1 ul/well of CellTiter-Fluor reagent was added into the assay plates using a Flying Reagent Dispenser. After 30 min incubation at 37 C/5% CO2, the fluorescence intensity in the plates was measured using a ViewLux plate reader.
In general terms: Quantitative high-throughput screening tests each substance at several concentrations.
As for `CCCCOC(=O)c1ccccc1C(=O)OCc1ccccc1`, the compound was called inactive.

On to `c1cc2ccc3cccc4ccc(c1)c2c34`, for which the compound was classed as inactive.

For `C=CC(=O)NCNC(=O)C=C`, the compound was called inactive.

As to `CC(=O)[C@H]1CC[C@H]2[C@@H]3CC[C@H]4C[C@](C)(O)CC[C@]4(C)[C@H]3CC[C@]12C`, the compound was classed as inactive.

`c1ccc(C2CC2)c(OCC2=NCCN2)c1`: the result was inactive.

As to `O=S(=O)(O)C(F)(F)C(F)(F)C(F)(F)C(F)(F)F`, the outcome was inactive.

Regarding `NCC(CC(=O)O)c1ccc(Cl)cc1` (stereo not given), the outcome was inactive.

Regarding `CC(O)(CS(=O)(=O)c1ccc(F)cc1)C(=O)Nc1ccc(C#N)c(C(F)(F)F)c1` (stereo not given), the compound was called inactive.

Regarding `OCCCBr`, the outcome was inactive.

Turning to `CC(C)=CCOc1c2occc2cc2ccc(=O)oc12`, the outcome was inactive.

Regarding `COCCOCCO`, the call was inactive.

For the compound `COc1nn(CSP(=S)(OC)OC)c(=O)s1`, the call was inactive.

Turning to `NC(=O)CI`, the result was inactive.

Regarding `CC(C)(C)C(O)C(Oc1ccc(Cl)cc1)n1cncn1` (stereo not given), the call was inactive.

For the compound `CC(C)N(CCC(C(N)=O)(c1ccccc1)c1ccccn1)C(C)C` (stereo not given), the outcome was inactive.

Values taken from PubChem BioAssay (Tox21).
